Test results from PMC11062922 (Nature Chemical Biology, 2023).
Where two headings read alike, the source gives them in different places.

Assays:
PKN3 [1] = test system: PKN3; set-up: species or system human, MV4-11 + K-562 + COLO205 + SK-N-BE2 + OVCAR-8; conditions: read-out: apparent Kd, n = 1;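 for IC50: NanoBRET target engagement in HEK293T cells transiently expressing full-length PKN3 with C-terminal NanoLuc, displacement of fluorescent tracer K5 (500 nM), BRET read after 2 h equilibration at 37 °C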
PKN3 [2] = conditions: hek293t cells
SIK2 = test system: SIK2; set-up: species or system human, MV4-11 + K-562 + COLO205 + SK-N-BE2 + OVCAR-8; conditions: read-out: apparent Kd, n = 1
CSNK2A1;CSNK2A3 = test system: CSNK2A1;CSNK2A3; set-up: species or system human, MV4-11 + K-562 + COLO205 + SK-N-BE2 + OVCAR-8; conditions: read-out: apparent Kd, n = 1
CSNK2A2 = test system: CSNK2A2; set-up: species or system human, MV4-11 + K-562 + COLO205 + SK-N-BE2 + OVCAR-8; conditions: read-out: apparent Kd, n = 1
AAK1 = test system: AAK1; set-up: species or system human, MV4-11 + K-562 + COLO205 + SK-N-BE2 + OVCAR-8; conditions: read-out: apparent Kd; compound concentrations:100 nM and 1000 nM (sheet 'Samples'); n = 1
BMP2K = test system: BMP2K; set-up: species or system human, MV4-11 + K-562 + COLO205 + SK-N-BE2 + OVCAR-8; conditions: read-out: apparent Kd; compound concentrations:100 nM and 1000 nM (sheet 'Samples'); n = 1
CLK1 = test system: CLK1; set-up: species or system human, MV4-11 + K-562 + COLO205 + SK-N-BE2 + OVCAR-8; conditions: read-out: apparent Kd; compound concentrations:100 nM and 1000 nM (sheet 'Samples'); n = 1
CLK4 = test system: CLK4; set-up: species or system human, MV4-11 + K-562 + COLO205 + SK-N-BE2 + OVCAR-8; conditions: read-out: apparent Kd; compound concentrations:100 nM and 1000 nM (sheet 'Samples'); n = 1
FLT4 = test system: FLT4; set-up: species or system human, MV4-11 + K-562 + COLO205 + SK-N-BE2 + OVCAR-8; conditions: read-out: apparent Kd; compound concentrations:100 nM and 1000 nM (sheet 'Samples'); n = 1
GAK = test system: GAK; set-up: species or system human, MV4-11 + K-562 + COLO205 + SK-N-BE2 + OVCAR-8; conditions: read-out: apparent Kd; compound concentrations:100 nM and 1000 nM (sheet 'Samples'); n = 1
GSK3A = test system: GSK3A; set-up: species or system human, MV4-11 + K-562 + COLO205 + SK-N-BE2 + OVCAR-8; conditions: read-out: apparent Kd; compound concentrations:100 nM and 1000 nM (sheet 'Samples'); n = 1
GSK3B = test system: GSK3B; set-up: species or system human, MV4-11 + K-562 + COLO205 + SK-N-BE2 + OVCAR-8; conditions: read-out: apparent Kd; compound concentrations:100 nM and 1000 nM (sheet 'Samples'); n = 1
MELK = test system: MELK; set-up: species or system human, MV4-11 + K-562 + COLO205 + SK-N-BE2 + OVCAR-8; conditions: read-out: apparent Kd; compound concentrations:100 nM and 1000 nM (sheet 'Samples'); n = 1
NUAK1 = test system: NUAK1; set-up: species or system human, MV4-11 + K-562 + COLO205 + SK-N-BE2 + OVCAR-8; conditions: read-out: apparent Kd; compound concentrations:100 nM and 1000 nM (sheet 'Samples'); n = 1
PAK4 = test system: PAK4; set-up: species or system human, MV4-11 + K-562 + COLO205 + SK-N-BE2 + OVCAR-8; conditions: read-out: apparent Kd; compound concentrations:100 nM and 1000 nM (sheet 'Samples'); n = 1
PKN1 = test system: PKN1; set-up: species or system human, MV4-11 + K-562 + COLO205 + SK-N-BE2 + OVCAR-8; conditions: read-out: apparent Kd; compound concentrations:100 nM and 1000 nM (sheet 'Samples'); n = 1
PRKAG1 = test system: PRKAG1; set-up: species or system human, MV4-11 + K-562 + COLO205 + SK-N-BE2 + OVCAR-8; conditions: read-out: apparent Kd; compound concentrations:100 nM and 1000 nM (sheet 'Samples'); n = 1
Q6ZSR9 = Q6ZSR9 (human, UniProt Q6ZSR9); set-up: species or system MV4-11 + K-562 + COLO205 + SK-N-BE2 + OVCAR-8; conditions: read-out: apparent Kd; compound concentrations:100 nM and 1000 nM (sheet 'Samples'); n = 1
RET = test system: RET; set-up: species or system human, MV4-11 + K-562 + COLO205 + SK-N-BE2 + OVCAR-8; conditions: read-out: apparent Kd; compound concentrations:100 nM and 1000 nM (sheet 'Samples'); n = 1
[3] = compound concentrations:100 nM and 1000 nM (sheet 'Samples')

Chain of Q6ZSR9 (Q6ZSR9 whole entry, looked up): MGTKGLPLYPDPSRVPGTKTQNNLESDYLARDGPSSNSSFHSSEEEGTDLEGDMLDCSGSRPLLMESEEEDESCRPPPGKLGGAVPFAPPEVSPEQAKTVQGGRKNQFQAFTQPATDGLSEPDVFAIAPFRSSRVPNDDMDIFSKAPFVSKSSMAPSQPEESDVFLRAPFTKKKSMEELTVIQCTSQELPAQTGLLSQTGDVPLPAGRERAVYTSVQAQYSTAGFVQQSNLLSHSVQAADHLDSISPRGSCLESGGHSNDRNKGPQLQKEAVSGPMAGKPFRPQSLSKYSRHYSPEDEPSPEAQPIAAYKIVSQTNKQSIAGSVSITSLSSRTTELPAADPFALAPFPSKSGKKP

## Cl.NCc1ccc(-c2nc(-c3ccc(Cl)c(O)c3)c(-c3ccncc3)[nH]2)cc1 [SB-476429-A]
PKN3 [1]; [3]
  potency estimated from few doses: 36 nM
PKN3 [2]; read-out: Average, SD, n = 4
  IC50: 243 nM
PKN3 [2]; read-out: Rep 1
  IC50: 589 nM
PKN3 [2]; read-out: Rep 2
  IC50: 211 nM
PKN3 [2]; read-out: Rep 3
  IC50: 86.7 nM
PKN3 [2]; read-out: Rep 4
  IC50: 85.4 nM

## CCOc1nccc2c1nc(-c1nonc1N)n2CC [SB-737198]
PKN3 [1]; compound concentrations: 100 nM and 1000 nM (sheet 'Samples'), CATDS: 0.243522946677111
  potency estimated from few doses: 869 nM
SIK2; compound concentrations: 100 nM and 1000 nM (sheet 'Samples'), CATDS: 0.197359346007206
  potency estimated from few doses: 1500 nM
PKN3 [2]; read-out: Average, n = 4
  IC50: > 50000 nM
PKN3 [2]; read-out: Rep 1
  IC50: > 50000 nM
PKN3 [2]; read-out: Rep 2
  IC50: > 50000 nM
PKN3 [2]; read-out: Rep 3
  IC50: > 50000 nM
PKN3 [2]; read-out: Rep 4
  IC50: > 50000 nM

## CONC1=NC(=O)/C(=C/c2ccc3ncccc3c2)S1 [RO4613269-000]
CSNK2A1;CSNK2A3; compound concentrations: 100 nM and 1000 nM (sheet 'Samples'), CATDS: 0.42776292921510001
  potency estimated from few doses: 58.1 nM
CSNK2A2; compound concentrations: 100 nM and 1000 nM (sheet 'Samples'), CATDS: 0.433008345682735
  potency estimated from few doses: 56.8 nM

## Cc1cccc2c(-c3ccncn3)c(-c3ccc(F)cc3)nn12 [GW515532X]
PKN3 [1]; compound concentrations: 100 nM and 1000 nM (sheet 'Samples'), CATDS: 0.37134711180045199
  potency estimated from few doses: 663 nM
PKN3 [2]; read-out: Average, SD, n = 3
  IC50: 26700 nM
PKN3 [2]; read-out: Rep 1
  IC50: 78800 nM
PKN3 [2]; read-out: Rep 2
  IC50: 922 nM
PKN3 [2]; read-out: Rep 4
  IC50: 257 nM

## O=C1N=C(Nc2ccccc2)S/C1=C\c1ccc2ncccc2c1 [RO4493940-000]
CSNK2A1;CSNK2A3; compound concentrations: 100 nM and 1000 nM (sheet 'Samples'), CATDS: 0.36155727747203598
  potency estimated from few doses: 291 nM
CSNK2A2; compound concentrations: 100 nM and 1000 nM (sheet 'Samples'), CATDS: 0.44448936869789302
  potency estimated from few doses: 203 nM

## O=C1NC(=O)C(N2CCc3ccccc32)=C1c1ccccc1Cl [SB-373598]
AAK1
  potency estimated from few doses: 284 nM
BMP2K
  potency estimated from few doses: 478 nM
CLK1
  potency estimated from few doses: 275 nM
CLK4
  potency estimated from few doses: 246 nM
CSNK2A1;CSNK2A3; [3]
  potency estimated from few doses: 315 nM
CSNK2A2; [3]
  potency estimated from few doses: 301 nM
FLT4
  potency estimated from few doses: 478 nM
GAK
  potency estimated from few doses: 167 nM
GSK3A
  potency estimated from few doses: 104 nM
GSK3B
  potency estimated from few doses: 177 nM
MELK
  potency estimated from few doses: 1000 nM
NUAK1
  potency estimated from few doses: 287 nM
PAK4
  potency estimated from few doses: 298 nM
PKN1
  potency estimated from few doses: 1180 nM
PKN3 [1]; [3]
  potency estimated from few doses: 566 nM
PRKAG1
  potency estimated from few doses: 215 nM
Q6ZSR9
  potency estimated from few doses: 280 nM
RET
  potency estimated from few doses: 239 nM
SIK2; [3]
  potency estimated from few doses: 192 nM

## COc1cc(Nc2ncc3c(C)nc(-c4cc5ccccc5[nH]4)n3n2)cc(OC)c1OC [GW869516X]
CSNK2A1;CSNK2A3; compound concentrations: 100 nM and 1000 nM (sheet 'Samples'), CATDS: 0.461357463552929
  potency estimated from few doses: 78.3 nM
CSNK2A2; compound concentrations: 100 nM and 1000 nM (sheet 'Samples'), CATDS: 0.54570756078054605
  potency estimated from few doses: 55.8 nM
